According to PubChem BioAssay AID1241 (SRMLSC, 2008):
The whole screen tested about 1,200 compounds, of which about 840 (70%) were called active. The rule behind the calls is not given here. So high a share suggests a set chosen from earlier hits. These entries were drawn from the full list. Results with a measured potency or affinity are listed apart.

assay: compounds inducing NF-kB luciferase expression – cell-based, SH-SY5Y, dose response (AID 1241); details: SH-SY5Y NF-kB promoter luciferase reporter; series mostly up to 30 µM

Fold induction over control, inactive:
CCN1CCCc2cc(CN(CCN3CCOCC3)C(=S)Nc3cccc(Cl)c3)ccc21, CCc1nc(Sc2nnnn2-c2ccccc2)c2c3c(sc2n1)CCCC3, CCC/C=N/Nc1nc2ccccc2s1, CCCNC(=O)c1cc(-c2ccc(OC)cc2)on1, COc1ccc(C(=O)c2oc3ccc(OC)cc3c2N)cc1, O=c1cc(-c2ccc3c(c2)OCCO3)oc2ccc(Cl)cc12 10.2 [at 3.75 µM], N/C(=N\OC(=O)COc1ccc(Cl)cc1Cl)c1ccncc1, COc1cccc(-c2nc3ccccc3s2)c1O, Brc1ccc(-c2nc3ccccc3s2)s1, Cc1ccc(-c2cc(=O)c3cc(C)ccc3[nH]2)cc1, Cc1ccc2[nH]c(-c3ccccc3)cc(=O)c2c1, Clc1ccc2nc3c4ccccc4cnn3c2c1, C/C(N)=C(/C#N)C(=O)CSc1nnc(-c2ccccc2Br)o1, CCOC(=O)/C(=C\c1ccc(OC(F)F)cc1)C1=Nn2c(nnc2-c2ccc(Cl)cc2)SC1, CC(OC(=O)CCc1nc2ccccc2c(=O)[nH]1)C(=O)c1ccc(C(C)(C)C)cc1 (stereo not drawn), CCCOC(=O)c1ccc(NC(=O)CC(C)(C)C)cc1, COc1ccc(-c2cc(-c3ccccc3)c(C#N)c(S(C)(=O)=O)n2)cc1, CC1=CN2C(=N)/C(=C/c3ccco3)C(=O)N=C2S1, Cc1cc(NC2CCCCC2)n2c(n1)nc1ccccc12, Cc1cccc(-c2c(O)cc(=O)[nH]c2Cl)c1, CC(C)Oc1ccc2c(=O)c(-c3ccccc3)coc2c1, CCOc1cc(/C=C2/NC(=O)N(Cc3ccccc3F)C2=O)ccc1O, Cc1cc(C)nc(Sc2nc(C)nc3c2oc2ccccc23)n1, COC(=O)C1C(=O)/C(=C/N(C)C)C(=O)CC1(C)C (stereo not drawn), Clc1ccc(-c2cc(CSc3ccccc3)on2)cc1, O=C(NCCN1CCOCC1)c1cc(-c2cccs2)on1, O=C1N/C(=C/c2ccc(N3CCOCC3)o2)C(=O)N1c1ccccc1, CCOc1ccc(C2=NNC(c3cccs3)=Nc3ccc(OC)cc32)cc1, COc1ccc(/C=N/n2c(-c3cccs3)n[nH]c2=S)cc1, COc1ccc(/C=N/Nc2ccc([N+](=O)[O-])cc2S(=O)(=O)N2CCN(C)CC2)cc1, COc1ccc(/C=N/NC(=O)COc2ccccc2-c2ccccc2)cc1, CNC(=S)N/N=C(\C)c1ccc(N2CCOCC2)cc1, COC(=O)N/N=C(/c1ccccc1)C1CCCCC1, O=c1c2c(nc3cc(-c4cccc(Cl)c4)[nH]n13)CCC2, O=C(Nc1ccc2ccccc2c1)c1cnccn1, c1ccc(Nc2nc3ccccc3o2)cc1, NC(N)=N/N=C/c1ccc(OCc2ccc(Cl)cc2)cc1, Cn1cccc1/C=C1\Cc2ccccc2C1=O, COc1ccc(C(=O)/C=C/c2cccs2)c(OC(=O)c2cccc([N+](=O)[O-])c2)c1, COc1ccc(/C=C\c2nc(=O)c3ccccc3o2)cc1, Cc1nc(SCc2ccc(Cl)cc2)ncc1C(=O)O, CC(C)CC(=O)Nc1ccc2c(c1)oc1ccccc12, CC(=O)Nc1cc2nn(-c3ccccc3)nc2cc1Cl, COc1ccc(-[n+]2c(C)cc(/C=C3\Sc4ccccc4N3C)cc2C)cc1, Cc1ccc(C2=NN3C(C2)c2ccccc2OC32C(=O)Nc3ccccc32)cc1 (stereo not drawn), Cc1[nH]n(-c2ccccc2)c(=O)c1C=NC1CCCCC1, C=CCN=Cc1c(C)[nH]n(-c2ccccc2)c1=O, O=C(Nc1ccccc1O)c1ccc(Cl)cc1, CCOC(=O)c1noc(C)c1C(=O)Nc1nccs1, COc1cccc(NC(=S)N(CCN(C)C)Cc2cccs2)c1, O=C(c1ccco1)n1c(=S)nc2ccccn21, Cc1ccc(C(=O)CSc2nsc(C)c2C#N)cc1, Cc1cccc2nc(=S)n(C(=O)c3ccco3)n12, CCOC1CS(=O)(=O)CC1OCC (stereo not drawn), O=C(c1ccccc1)c1ccccc1C(=O)N1CCCC1, COc1ccc(N=c2sc3ccccc3n2C)cc1, COc1ccc(N=C2C(=Nc3ccc(OC)cc3)N(c3ccccc3)C(=S)N2C(=O)c2ccc(Cl)cc2)cc1, Cc1cccc(/C(N)=N/OC(=O)c2cccs2)c1, COc1cc(C2C(S(=O)(=O)c3ccccc3)CON2C)ccc1OCc1ccc(F)cc1 (stereo not drawn), O=C(Oc1ccccc1/C=C\C(=O)c1cc2ccccc2o1)c1ccccc1, Cn1c(SCc2ccc(C#N)cc2Cl)nc2ccccc21, c1ccc2nc3c(nc2c1)[nH]c1ccccc13, c1ccc(C2=Nc3ccccc3SC2c2nc3ccccc3[nH]2)cc1 (stereo not drawn), COC(=O)c1ccc(COn2nnc3ccccc32)cc1, CCCOc1ccc2c3c(c(=O)oc2c1OCCC)CCC3, O=C(NCCCN1CCOCC1)c1cc(-c2ccccc2)on1, O=C(NCCN1CCOCC1)c1cc(-c2ccccc2)on1, O=C(Oc1ccc(-c2ccccc2)cc1)N1CCCCC1, COc1ccccc1-c1cc(C(=O)N2CCCCC2)no1, Cc1cccc(-c2cc3nc(C)cc(C)n3n2)c1, CNc1nc(-c2ccccn2)nnc1-c1ccccc1, CN1CCN(CC(=O)N2c3ccccc3C(C)(c3ccccc3)CC2(C)C)CC1 (stereo not drawn), Cc1cccc(-c2noc(-c3ccc(F)cc3)n2)c1, O=C(CSc1nc(Nc2ccccc2)nc(N2CCOCC2)n1)Nc1ccccc1Cl, O=C(Nc1ccc(N2CCCC2=O)cc1)c1cccc(F)c1, Cc1ccc(-c2cnc3cc(C)nn3c2)cc1, CCCc1cc(C(=O)Nc2cc(Br)ccc2O)no1, N#Cc1ncc(-c2ccc3c(c2)OCCOCCOCCOCCOCCO3)nc1C#N
